Screening data deposited in PubChem BioAssay by several laboratories.
Only some compounds are listed: those with a hit (about 4.7% of all), similar ones and a draw of the others.
SKKanGAS inh = blocks kanamycin growth of S. pyogenes SKKanGAS strain. BacTiter-Glo, 6 h. hit rate 1.3% among 300,000. inhibition, % at 7.5 µM;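 active = mean replicate score, as percent of positive control median, at least 50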;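 note: strain carries kanamycin resistance gene driven by streptokinase promoter and grows in 40 µg/ml kanamycin; loss of luminescence reflects streptokinase promoter inhibition or plain growth inhibition; 0% = median of DMSO wells and 100% = positive control at its reference dose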
PfHsp90 yeast 2 = reduces growth (ATP signal) of yeast expressing P. falciparum Hsp90. hit rate 0.32% among 310,000. inhibition, % at 9.4 µM. S. cerevisiae expressing PfHsp90, BacTiter-Glo ATP, 48 h; yeast lacking PDR1 and PDR3 efflux regulators;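 active = every replicate shows inhibition above about 80%, whatever the replicate mean, limit read from the data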;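 note: 0% = DMSO neutral controls and 100% = 20 µM radicicol positive controls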
tim10-1 inh = inhibits growth of tim10-1 mutant yeast. S. cerevisiae tim10-1 ts strain growth, BacTiter-Glo, 24 h. inhibition, % at 20 µM. hit rate 2.2% among 330,000;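 active = inhibition of at least 40%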;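 note: mutant grown at 25 °C; 0% = DMSO wells with yeast and 100% = wells holding no yeast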
TIM10 inh = inhibits growth of TIM10 yeast strain | S. cerevisiae TIM10 strain growth, BacTiter-Glo luminescence, 24 h | hit rate 1.4% among 330,000 | inhibition, % at 10 µM;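 active = inhibition of 40% or more at the single tested concentration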;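 note: wild-type TIM10 isogenic control strain grown at permissive 25 °C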
EBI2 antag = antagonists of human EBI2 receptor; EBI2 beta-arrestin recruitment, luminescence, 7a,25-OHC stimulated; inhibition, % at 5 µM; hit rate 0.81% among 360,000; AID 651636; in the data active = inhibition above about 38%;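 note: enzyme fragment complementation signal reports receptor beta-arrestin coupling in cells; 0% = agonist plus DMSO wells and 100% = wells without agonist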
Target sequence (P32249 whole entry, looked up, the tested form may be a part): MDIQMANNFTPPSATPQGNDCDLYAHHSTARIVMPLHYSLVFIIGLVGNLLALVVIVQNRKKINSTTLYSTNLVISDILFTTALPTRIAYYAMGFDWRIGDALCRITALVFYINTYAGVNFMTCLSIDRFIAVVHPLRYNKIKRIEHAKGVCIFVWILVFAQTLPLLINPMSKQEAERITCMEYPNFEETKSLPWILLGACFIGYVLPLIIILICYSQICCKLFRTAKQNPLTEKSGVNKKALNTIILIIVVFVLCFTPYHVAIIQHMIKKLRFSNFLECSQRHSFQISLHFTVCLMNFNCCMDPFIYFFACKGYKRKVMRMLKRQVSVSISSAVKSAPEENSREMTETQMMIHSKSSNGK
tim23-1 inh = tim23-1 yeast growth inhibition. S. cerevisiae tim23-1 growth, BacTiter-Glo luminescence, 24 h. inhibition, % at 20 µM. hit rate 1.3% among 330,000. AID 463212;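 active = growth inhibition of the mutant yeast at or above 50%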;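 note: temperature-sensitive mutant grown at 25 °C; plate controls were DMSO-treated mutant yeast for no effect and medium wells lacking yeast for full effect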
tim23-1 confirm = tim23-1 yeast growth inhibition, confirmed. shares compounds with tim23-1 inh. S. cerevisiae tim23-1 growth, BacTiter-Glo luminescence, 24 h. inhibition, % at 20 µM. hit rate 83% among 4,400. AID 463218;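 active = inhibition above about 39% in either of two replicate wells at 20 µM, limit read from the data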;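 note: temperature-sensitive tim23-1 mutant grown at 25 °C; 0% = DMSO wells with yeast and 100% = medium wells without yeast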
Starred values were filed as active, the others as inactive; . = not tested or not shown.

SMILES	SKKanGAS inh	PfHsp90 yeast 2	tim10-1 inh	TIM10 inh	EBI2 antag	tim23-1 inh	tim23-1 confirm
O=C(COc1ccc(F)cc1)NCCN1CCCC1	5	2	-2	4	-7	-10	.
COc1cccc(C2Nc3cc(Cl)c(S(N)(=O)=O)cc3S(=O)(=O)N2)c1 (stereo not drawn)	-1	6	6	-6	-6	5	.
CC1CCN(C(=O)c2ccc3c(c2)C(=O)c2ccccc2-3)CC1	.	.	.	.	18	.	.
O=C(NNC(=S)NC(=O)c1ccccc1[N+](=O)[O-])c1ccccc1Cl	1	5	16	14	1	13	.
CC(C)(C)C(=O)Nc1ccc(/C=C/C(=O)c2ccco2)cc1	7	4	38	37	12	51*	45*
Cc1nc(NCCc2ccccc2)c2oc3ccccc3c2n1	3	49	30	24	4	61*	41*
CN1c2ccccc2-c2nc3ccccc3n2C1c1ccncc1 (stereo not drawn)	-1	11	2	19	-8	9	.
CC(C)(C)C(=O)/C=c1\[nH]c(=O)/c(=C\c2ccc(F)cc2)s1	4	8	21	24	10	52*	51*
O=C(c1ccco1)N(Cc1cccc([N+](=O)[O-])c1)c1ccc(Br)cc1	1	0	24	13	-3	25	.
O=C(CCCN1C(=O)/C(=C/c2ccccc2)SC1=S)Nc1cccc(O)c1	4	4	38	33	5	50*	50*
CC(Oc1cccc(Cl)c1)C(=O)Nc1nc(-c2ccccn2)cs1 (stereo not drawn)	-4	-15	31	29	-1	67*	55*
Oc1ccc(/C=N/Nc2cccc3cccnc23)c(O)c1	6	-1	-4	19	20	58*	57*
C=CCn1cccc(C(=O)Nc2ccc(OC)cc2)c1=O	4	-2	5	6	-7	95*	19
Cc1ccc(OCc2ccc(C(=O)NNC(=S)NCC3CCCO3)o2)c([N+](=O)[O-])c1 (stereo not drawn)	3	-6	30	23	4	10	.
CCOC(=O)C1(CC2CCCCO2)CCN(S(=O)(=O)c2c(C)nn(C)c2C)CC1 (stereo not drawn)	1	-12	4	9	-14	12	.
C/C(=N\NC(=S)Nc1cccc(C)c1)c1cccc(N)c1	11	-28	37	24	6	37	.
O=S(=O)(c1ccc(Cl)cc1)N1CCN(c2ncnc3sccc23)CC1	.	-30	-1	9	-16	58*	31
Fc1ccc(-c2csc(Nc3ccccn3)n2)cc1	-3	3	18	9	24	54*	41*
COc1ccccc1NC(=O)COC(=O)C1CC2CCCC(C1)C2=O (stereo not drawn)	.	2	1	4	3	14	.
COCCn1c(=O)c2c(nc3n2CCCN3CCc2ccc(OC)c(OC)c2)n(C)c1=O	1	9	15	3	-2	17	.
C[C@H](NC(=O)c1ncn(Cc2ccccc2)c1C(=O)N[C@@H](C)c1ccccc1)c1ccccc1	.	.	20	0	33	17	.
O=C1c2ccccc2/C(=C\c2ccc3[nH]ccc3c2)N1c1ccccc1	.	9	35	34	-59	63*	53*
CSc1cccc(NC(=O)CN(C)S(=O)(=O)c2ccc(C)cc2)c1	6	-13	9	-8	-2	16	.
COc1ccc(/C=N/OCC(=O)Nn2c(C)nc3ccccc3c2=O)cc1	-3	-50	9	4	-13	-1	.
CCc1ccccc1N(C(=O)CCC(=O)Nc1cc(C)on1)C(C(=O)NC1CCCC1)c1ccco1 (stereo not drawn)	-3	6	11	16	4	18	.
SMILES	SKKanGAS inh	PfHsp90 yeast 2	tim10-1 inh	TIM10 inh	EBI2 antag	tim23-1 inh	tim23-1 confirm
COc1cc(CN(C(C)=O)c2ccccc2C(=O)O)ccc1[N+](=O)[O-]	.	-3	.	.	-6	.	.
COc1ccccc1NC(=O)CNc1ccc(F)c(Cl)c1	5	3	-3	2	-4	30	.
NC(=S)N/N=C/c1coc2ccc(Br)cc2c1=O	1	-6	18	34	-9	78*	75*
CC1CCCN(c2nc(-c3cccnc3)nc3scc(-c4ccccc4)c23)C1 (stereo not drawn)	39	-7	21	16	-7	16	.
Cn1c(=O)c(C(=O)NCc2ccccc2)c(O)c2ccccc21	-8	4	-16	-2	-13	54*	26
COc1ccc(N2CCC(CNC(=S)Nc3ccc(C)cc3C)C2)cc1 (stereo not drawn)	12	6	8	30	13	53*	68*
O=C(NC(=S)NC1CCCC1)c1ccccc1	-3	-21	29	9	-2	58*	46*
Cc1ccc(S(=O)(=O)NC23CC4CC(CC(C4)C2)C3)cc1	.	-50	15	22	-15	51*	52*
Cc1c(Cl)cccc1NCC(=O)Nc1ccc(Cl)cc1F	-15	0	26	30	-6	54*	42*
Cc1cc(C)n(-c2ccc(C(=O)OCC(=O)Nc3ccc(Cl)cc3[N+](=O)[O-])cc2)n1	7	16	15	-2	-2	-8	.
NC1=C(Br)C(=O)c2ccccc2C1=O	17	-7	25	33	-5	56*	52*
Nc1ccc(C(=O)Nc2nc3ccccc3s2)cc1	-1	25	3	12	-4	51*	44*
CN1[C@@H]2CC[C@H]1CC(OC(=O)[C@H](CO)c1ccccc1)C2 (stereo partly drawn)	-3	-7	2	7	5	.	.
Cc1cc(SCC(=O)N/N=C/c2ccc(O)cc2O)nc2ccccc12	21	-5	18	28	17	51*	52*
CCCN(Cc1ccccc1)C(=S)Nc1ccc(OC(F)F)cc1	-12	-3	25	24	13	33	.
CC(=O)Oc1cccc(N2C(=O)c3cccc4c([N+](=O)[O-])ccc(c34)C2=O)c1	9	-17	33	39	11	51*	51*
CC1CCCN(C(=O)c2cc(F)c(F)cc2Cl)C1 (stereo not drawn)	-7	.	11	-2	-14	19	.
O=C(Nc1ccc(-c2ccc(N3CCCCC3)nn2)cc1)c1ccco1	20	.	27	30	1	63*	66*
CCOc1ccccc1C(=O)N1c2ccccc2Sc2ccccc21	-11	-3	29	18	17	51*	42*
COc1ccc(-c2c(-c3ccsc3)oc3c2C(O)CCC3)cn1 (stereo not drawn)	.	.	.	.	-4	.	.
Cc1cccc(N2C(=O)/C(=C/c3cccnc3)SC2=S)c1	-1	6	38	11	-19	58*	54*
O=C(N/C(=C/c1ccc(Br)cc1)C(=O)N1CCCCC1)c1ccccc1F	-1	6	32	16	1	37	.
